WT yeast gro inh = growth inhibition of WT strain, primary screen, mitochondrial fusion inhibitor project, WT and mutant strains, chemical genetic; inhibition, % at 10 µM; AID 1362, 2008; mitochondrial fusion phenotypic screen; hit rate 2.1% among 190,000; in the data active means inhibition above about 58%; tested in S. cerevisiae
m-calpain inh = inhibitors of pig calpain II, primary screen, biochemical, fluorogenic peptide substrate, 1536-well. purified calpain II, 30 min. inhibition, % at 16 µM. hit rate 0.37% among 220,000. AID 1236, 2008;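 active means inhibition above about 50%, limit read from the data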
KCC2 mod = KCC2 cotransporter modulators, thallium flux, primary screen, cell-based, HEK293 KCC2, FluoZin-2 fluorescence, MLSMR. hit rate 2.2% among 190,000. Solute carrier family 12 member 5 (Homo sapiens), Q9H2X9. B-score of Tl+ flux slope (higher = more flux/activation; lower = inhibition) at 10 µM. KCC2 cells, thallium flux FluoZin-2 fluorescence;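 active means thallium flux slope and its plate-corrected score both differing from the plate sample mean at a set confidence after two filtering rounds, in either direction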;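 further: slope of fluorescence scaled to starting intensity during 10 to 20 s after thallium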
Target sequence (Q9H2X9 whole entry, looked up): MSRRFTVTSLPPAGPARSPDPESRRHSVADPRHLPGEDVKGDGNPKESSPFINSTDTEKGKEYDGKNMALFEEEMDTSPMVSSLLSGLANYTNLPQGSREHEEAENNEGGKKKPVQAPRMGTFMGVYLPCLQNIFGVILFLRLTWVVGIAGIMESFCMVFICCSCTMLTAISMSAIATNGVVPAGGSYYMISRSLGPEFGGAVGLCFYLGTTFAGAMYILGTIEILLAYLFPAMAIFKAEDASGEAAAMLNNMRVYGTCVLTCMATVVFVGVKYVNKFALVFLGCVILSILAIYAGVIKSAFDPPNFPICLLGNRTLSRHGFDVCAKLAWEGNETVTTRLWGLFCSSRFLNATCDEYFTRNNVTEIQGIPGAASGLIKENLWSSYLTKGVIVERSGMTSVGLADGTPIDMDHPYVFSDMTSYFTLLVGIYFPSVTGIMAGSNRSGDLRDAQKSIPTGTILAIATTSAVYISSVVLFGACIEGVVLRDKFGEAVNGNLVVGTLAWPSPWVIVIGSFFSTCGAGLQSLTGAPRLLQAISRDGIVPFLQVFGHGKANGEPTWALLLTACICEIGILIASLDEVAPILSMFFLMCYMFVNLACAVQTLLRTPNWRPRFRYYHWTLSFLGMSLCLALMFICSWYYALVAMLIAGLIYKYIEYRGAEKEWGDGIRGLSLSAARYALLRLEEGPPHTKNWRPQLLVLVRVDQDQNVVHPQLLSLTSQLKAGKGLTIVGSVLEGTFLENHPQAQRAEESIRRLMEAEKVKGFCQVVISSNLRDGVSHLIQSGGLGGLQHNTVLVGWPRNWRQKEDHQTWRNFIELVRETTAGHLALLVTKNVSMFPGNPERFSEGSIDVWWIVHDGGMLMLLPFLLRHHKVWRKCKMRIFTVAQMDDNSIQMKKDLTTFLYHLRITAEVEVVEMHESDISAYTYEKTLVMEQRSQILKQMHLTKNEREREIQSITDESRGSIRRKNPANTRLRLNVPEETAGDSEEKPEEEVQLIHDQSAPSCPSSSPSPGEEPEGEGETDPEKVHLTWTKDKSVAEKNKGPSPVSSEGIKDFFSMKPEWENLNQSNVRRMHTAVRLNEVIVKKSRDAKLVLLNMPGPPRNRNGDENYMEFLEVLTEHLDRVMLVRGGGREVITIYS
Lmaj promast = Leishmania major promastigote growth inhibition, primary screen; Leishmania major promastigotes, resazurin fluorescence viability; inhibition, % at 10 µM; hit rate 9% among 200,000; in the data active means inhibition above about 50%;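 further: promastigotes grown with compound for 44 hours at 28 °C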
ROMK mod = ROMK potassium channel modulators, primary screen, cell-based, thallium flux, MLSMR library; Tet-inducible ROMK, thallium flux fluorescence; actives lie on both sides; B-score at 10 µM; hit rate 2% among 130,000; ATP-sensitive inward rectifier potassium channel 1 (Homo sapiens), P48048;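 active means signal ratio slope over the read window, or its plate-corrected B-score, at least 3 SD from the plate mean, either direction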;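 further: B-score of the F/F0 ratio slope over 7 to 12 s after thallium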
Numbers stand for hits; - = inactive; . = not tested or not shown. Compounds with a hit are over-represented: about 12% of the library has one in this group of screens.

SMILES	WT yeast gro inh	m-calpain inh	KCC2 mod	Lmaj promast	ROMK mod
Cn1cnc([N+](=O)[O-])c1Oc1ccc2ccccc2c1	-	-	-	81	-
COc1ccc(Cl)cc1NC(=S)NCCc1c[nH]c2ccccc12	-	-	.	-	-
COCCN=c1scc(-c2cc(OC)ccc2OC)n1/N=C/c1c[nH]c2ccccc12	58.1	-	-	-	-
Fc1ccc(C2c3cccn3CCN2C(=S)Nc2cccc(F)c2)cc1 (stereo not given)	79.8	-	-	-	-
Cc1nn(-c2ccccc2)c2c1C(c1ccc(O)c(O)c1)N1C(=N2)C(Nc2ccccc2)=Nc2ccccc21 (stereo not given)	-	-	-	90.3	.
O=[N+]([O-])c1cc([N+](=O)[O-])c2c(=Nc3ccccc3)n(-c3ccccc3)n(O)c2c1	-	-	-	100.3	-
COc1cccc(NC(=O)OCCN2CCN(Cc3ccccc3)CCC2=O)c1	-	-	-	-	-
Cc1ccc(-n2nnnc2-c2cnc3cc4c(cc3c2C)OCO4)cc1	-	-	-	-	-
CCOc1ccccc1NC(C)C(=O)Nc1cc(C(F)(F)F)ccc1N1CCOCC1 (stereo not given)	68.7	-	-	-	.
O=C(O)CCCNC(=O)CC1S/C(=N/N=C/c2ccccc2O)NC1=O (stereo not given)	-	-	-	-	-
CC1CCN(c2cc(C#N)c(C#N)cc2[N+](=O)[O-])CC1	-	-	-	-	-
COc1cccc(/C=C/c2ccccn2)c1O	.	-	-	.	.
O=C(O)c1cc(-c2ccccc2)nc2nc(N3CCCCC3)sc12	-	-	-	-	-
N#CC(c1nc2ccccc2nc1N1CCCC1)S(=O)(=O)c1ccccc1 (stereo not given)	-	-	.	-	-
COc1cccc(CNc2ncn[nH]2)c1OCc1ccc(F)cc1	-	-	.	-	.
COc1ccccc1Cn1c(/C=C/c2ccccc2)nc2ccccc21	79	-	-	-	-
CC(C)(C)NC(=S)NCc1ccc2c(c1)OCO2	-	-	-	56.4	-
Cc1ccc(CNc2nc(-c3cccs3)nc3ccccc23)cc1	76	-	-	76	-
COc1ccc2cc(S(=O)(=O)N3CCCCCC3)ccc2c1	-	-	-	57	-
CCN1CCN(c2ccc(NC(=O)c3ccccc3F)cc2Cl)CC1	-	-	-	75	-
C=CCn1c(SCC(=O)Nc2ccccc2-c2ccccc2)nc2cc(C(=O)O)ccc2c1=O	-	-	-	-	-
C/C(=N\NC(=O)Cn1nc(C)c([N+](=O)[O-])c1C)c1ccco1	.	-	-	.	.
COc1ccccc1NC(=O)COC(=O)c1ccc2c(c1)nc(C)n2-c1ccccc1	-	-	-	57.3	-
CCCC(=O)Nc1cccc(-c2cn3cccnc3n2)c1	-	-	-	91	-
CCOc1ccc(NC(=O)CN2C(=O)/C(=C3\SC(=S)N(C4CCS(=O)(=O)C4)C3=O)c3ccccc32)cc1 (stereo not given)	.	63	-	.	.
SMILES	WT yeast gro inh	m-calpain inh	KCC2 mod	Lmaj promast	ROMK mod
CCOc1cccc(C(=O)NC(=S)Nc2cccnc2)c1	-	-	-	-	-
COCCN(CCOC)C(=O)COC(=O)c1ccc(Cl)c(S(=O)(=O)N(C)c2ccccc2)c1	-	-	-	-	-
S=C(NCc1cccnc1)Nc1ccc(Cl)c(Cl)c1	-	-	-	98	.
CC(Sc1nc(N2CCOCC2)nc(N2CCOCC2)n1)C(=O)Nc1ccccc1 (stereo not given)	-	-	-	-	-
CN(C)S(=O)(=O)c1cccc(C(=O)N2CCc3ccccc32)c1	-	-	-	-	-
CC(=O)N1CCN(c2cc(N3CCc4ccccc4C3)c(F)cc2[N+](=O)[O-])CC1	-	-	-	-	-
CC(C)C(OC(=O)/C=C/c1ccc2c(c1)OCO2)C(=O)NC(N)=O (stereo not given)	-	-	-	-	-
CCCC(=O)Nc1cc(-c2cn3cccnc3n2)ccc1OC	-	-	-	63	.
CCCCSc1nc(C)cc(C)c1S(=O)(=O)c1ccccc1C	-	-	.	84	.
Cc1cccc(C2c3[nH]c4ccccc4c3CCN2C(=O)c2ocnc2C)n1 (stereo not given)	-	-	-	-	.
COc1ccc(OC)c(NC(=O)CSc2nnc(C3CCCCC3)o2)c1	-	-	-	-	-
COc1ccc2cc(/C=C/C(=O)c3ccco3)c(Cl)nc2c1	-	-	-	-	-
Cc1cc(C)c2c(c1)/C(=N/Nc1ccc(S(N)(=O)=O)cc1[N+](=O)[O-])CCC2	-	-	-	-	-
O=C(COC(=O)c1ccc[nH]c1=O)c1ccc(Cl)s1	-	-	-	-	.
COc1ccc(OC)c(C(=O)CSc2nc3ccccc3n2CC(=O)NC(C)(C)C)c1	-	-	-	61.4	-
CCc1cccc(C)c1NC(=O)C1CC=CCC1C(=O)O (stereo not given)	-	-	-	-	-
Cc1ccc(C(C)(C)C)c(OCCN2CCCC2)c1	-	-	-	-	-
NS(=O)(=O)c1ccc(NC(=O)N2c3ccccc3Sc3ccccc32)cc1	-	-	-	-	-
CCn1c(SCC(N)=O)nc2c(c1=O)C1(CCCC1)Cc1ccccc1-2	-	-	3.6	-	-
Cn1cccc1/C=C1\CCc2ccccc2C1=O	60	-	-	-	-
CCO[C@@H]1OC(C(=O)N2CCN(Cc3ccc4c(c3)OCO4)CC2)=C[C@H](c2csc3ccccc23)[C@H]1CCCO	-	-	-	72	.
COc1cc2ccccc2c2c1CCCC2=O	-	-	-	-	-
Cc1cc(NC(c2ccc(Cl)cc2)c2ccc3cccnc3c2O)no1 (stereo not given)	-	-	.	100.5	-
COc1ccc(Cn2c(SCc3ccccc3C)nc3cc(OC)c(OC)cc3c2=N)cc1	-	-	-	100	.
CCC1CCCCN1CCCn1c(=S)[nH]c2ccccc2c1=O (stereo not given)	-	-	9.23	97.2	-
SMILES	WT yeast gro inh	m-calpain inh	KCC2 mod	Lmaj promast	ROMK mod
CCCCC(=O)O[C@H]1CC[C@H]2[C@@H]3CCc4cc(O)ccc4[C@H]3CC[C@]12C	90.6	-	-	-	.
CCN(CC)c1ccc(/C=N/NC(=O)Cc2cccs2)c(O)c1	-	-	-	98	-
Cc1ccc(-c2cc(C(=O)O)c3sc(N4CCCCC4)nc3n2)cc1	-	-	-	-	.
CCCC[C@@H]1C[C@H]1[C@@H](NC(=O)c1cccs1)c1ccc(Cl)cc1	70	-	-	-	-
CN1CC=C2C(C#N)=C(N)C(C#N)(C#N)[C@H](c3ccoc3)[C@H]2C1	-	-	-	-	-2.8
CCc1nnc(NC(=O)CCC(=O)N2CCN(Cc3ccccc3)CC2)s1	-	-	.	-	-
CCN(CC)S(=O)(=O)c1cc(NC(=O)C(C)Nc2ccccc2N2CCOCC2)ccc1C (stereo not given)	-	-	-	70.6	-
CC(C)NC(=S)NN=C1c2ccccc2-c2ccccc21	-	-	-	-	-
CN(CC(=O)Nc1ccc(S(=O)(=O)N2CCCC2)cc1)Cc1c(F)cccc1Cl	-	-	-	99.7	-
COc1cc(-c2nc3c[n+](CC(=O)c4ccccc4)ccc3n2C)cc(OC)c1OC	-	-	-	-	-
CCN1C/C(=C/c2cccc([N+](=O)[O-])c2)C(=O)/C(=C/c2cccc([N+](=O)[O-])c2)C1	88.3	-	-	100.4	-
Cc1ccc(C)c(Sc2ccc(NC(=O)CCl)cc2)c1	69	-	-	100	.
C/C(CC(=O)Nc1ccccn1)=N\NC(=O)c1cccc(C)c1	-	-	-	-	-
CCc1ccccc1NC(=O)CN(C)C(=O)CSc1nnc(Nc2ccc(C)cc2)s1	-	-	-	72.2	.

Assay outcomes (PubChem BioAssay)
